# Results filed as inconclusive are left out. A call without a number means that no potency is given here. Values without a mark were called inactive. Activity calls are given as the source filed them. The call rests on the fitted dose curve; in most records, active means well fitted curve in the direction sought with a large enough effect in the repeat runs; inconclusive means weak or mixed curves; inactive means no such curve, though single readings can be large; an effect the other way counts as inactive or inconclusive.
# Key:
# [1] = target: Cytochrome P450 2D6 (Homo sapiens) (UniProt P10635); test: Cytochrome P450 Family 2 Subfamily D Member 6 (CYP2D6) small molecule antagonists: luciferase reporter qHTS assay (AID 1671196); further: nearly all actives have a fitted effect of over 50% in size; further: potency means the concentration at half of the fitted maximal effect; on activity change, negative = inhibition: series mostly up to about 120 µM
# Chain of Cytochrome P450 2D6 (Homo sapiens) (P10635 whole entry, looked up): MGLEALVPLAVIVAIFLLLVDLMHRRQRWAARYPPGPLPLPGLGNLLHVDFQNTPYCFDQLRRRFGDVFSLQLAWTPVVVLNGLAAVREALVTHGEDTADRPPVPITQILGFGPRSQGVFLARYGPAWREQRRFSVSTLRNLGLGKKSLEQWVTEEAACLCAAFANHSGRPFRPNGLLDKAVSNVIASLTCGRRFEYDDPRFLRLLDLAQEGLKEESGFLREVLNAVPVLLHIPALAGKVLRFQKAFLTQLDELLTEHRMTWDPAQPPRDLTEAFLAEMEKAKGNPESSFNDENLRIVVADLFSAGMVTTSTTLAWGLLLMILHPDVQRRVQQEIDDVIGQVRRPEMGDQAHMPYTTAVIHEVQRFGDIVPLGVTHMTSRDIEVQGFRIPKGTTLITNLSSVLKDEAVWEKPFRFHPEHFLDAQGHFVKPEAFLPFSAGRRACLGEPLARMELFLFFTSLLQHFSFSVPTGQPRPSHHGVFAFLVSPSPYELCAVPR
# Outline: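 Enzyme and proluciferin substrate were first combined with test chemical for 10 min at room temperature. Adding NADPH regeneration solution started a 1 h reaction, stopped with luciferin detection reagent and read by luminescence 20 min later.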
# [2] = target: Cytochrome P450 2C19 (Homo sapiens) (UniProt P33261); test: Cytochrome P450 Family 2 Subfamily C Member 19 (CYP2C19) small molecule antagonists: luciferase reporter qHTS assay (AID 1671197); further: nearly all actives have a fitted effect of over 65% in size; further: potency means the concentration at half of the fitted maximal effect; on activity change, negative = inhibition: series mostly up to about 120 µM
# Chain of Cytochrome P450 2C19 (Homo sapiens) (P33261 whole entry, looked up): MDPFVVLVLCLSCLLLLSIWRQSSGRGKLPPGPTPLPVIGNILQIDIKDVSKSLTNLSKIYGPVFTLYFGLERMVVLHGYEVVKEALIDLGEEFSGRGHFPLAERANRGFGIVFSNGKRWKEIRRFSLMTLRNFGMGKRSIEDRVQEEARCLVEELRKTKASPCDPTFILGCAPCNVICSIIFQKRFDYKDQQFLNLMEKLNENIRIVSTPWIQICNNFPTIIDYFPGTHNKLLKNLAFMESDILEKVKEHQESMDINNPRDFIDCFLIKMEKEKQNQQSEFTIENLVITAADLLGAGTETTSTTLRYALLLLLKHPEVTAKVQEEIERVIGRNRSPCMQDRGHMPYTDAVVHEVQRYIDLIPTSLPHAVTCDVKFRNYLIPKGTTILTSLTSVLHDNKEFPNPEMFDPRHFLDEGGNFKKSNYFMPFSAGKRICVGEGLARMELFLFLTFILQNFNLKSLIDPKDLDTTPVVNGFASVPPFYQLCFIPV
# Outline: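 P450-Glo CYP2C19 screening system; proluciferin substrate; DMSO compound stocks; 10 min RT preincubation; NADPH regeneration, 1 h at 37C; luciferin detection reagent, 20 min RT; luminescence as RLU.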
# [3] = target: Cytochrome P450 2C9 (Homo sapiens) (UniProt P11712); test: Cytochrome P450 Family 2 Subfamily C Member 9 (CYP2C9) small molecule antagonists: luciferase reporter qHTS assay (AID 1671198); further: nearly all actives have a fitted effect of over 50% in size; further: potency means the concentration at half of the fitted maximal effect; on activity change, negative = inhibition: series mostly up to about 120 µM
# Chain of Cytochrome P450 2C9 (Homo sapiens) (P11712 whole entry, looked up): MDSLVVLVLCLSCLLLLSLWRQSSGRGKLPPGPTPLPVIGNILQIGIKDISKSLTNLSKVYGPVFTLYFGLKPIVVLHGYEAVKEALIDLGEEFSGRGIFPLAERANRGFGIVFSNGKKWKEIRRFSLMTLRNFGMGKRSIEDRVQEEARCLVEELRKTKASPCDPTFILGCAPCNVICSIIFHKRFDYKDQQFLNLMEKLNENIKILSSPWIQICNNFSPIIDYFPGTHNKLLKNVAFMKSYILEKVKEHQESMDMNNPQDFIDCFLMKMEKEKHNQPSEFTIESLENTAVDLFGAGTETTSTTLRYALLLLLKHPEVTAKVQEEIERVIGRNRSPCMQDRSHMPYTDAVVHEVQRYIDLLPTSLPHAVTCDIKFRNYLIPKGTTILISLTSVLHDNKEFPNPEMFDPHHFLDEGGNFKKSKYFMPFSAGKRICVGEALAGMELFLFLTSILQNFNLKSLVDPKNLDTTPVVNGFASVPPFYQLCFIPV
# Outline: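 Enzyme-substrate mix preincubated with compound 10 min at room temperature; reaction started with NADPH regeneration solution, 1 h 37C. Luminescent luciferin product read after 20 min detection reagent.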
# [4] = target: Cytochrome P450 1A2 (Homo sapiens) (UniProt P05177); test: Cytochrome P450 Family 1 Subfamily A Member 2 (CYP1A2) small molecule antagonists: luciferase reporter qHTS assay (AID 1671199); further: nearly all actives have a fitted effect of over 50% in size; further: potency means the concentration at half of the fitted maximal effect; on activity change, negative = inhibition: series mostly up to about 120 µM
# Chain of Cytochrome P450 1A2 (Homo sapiens) (P05177 whole entry, looked up): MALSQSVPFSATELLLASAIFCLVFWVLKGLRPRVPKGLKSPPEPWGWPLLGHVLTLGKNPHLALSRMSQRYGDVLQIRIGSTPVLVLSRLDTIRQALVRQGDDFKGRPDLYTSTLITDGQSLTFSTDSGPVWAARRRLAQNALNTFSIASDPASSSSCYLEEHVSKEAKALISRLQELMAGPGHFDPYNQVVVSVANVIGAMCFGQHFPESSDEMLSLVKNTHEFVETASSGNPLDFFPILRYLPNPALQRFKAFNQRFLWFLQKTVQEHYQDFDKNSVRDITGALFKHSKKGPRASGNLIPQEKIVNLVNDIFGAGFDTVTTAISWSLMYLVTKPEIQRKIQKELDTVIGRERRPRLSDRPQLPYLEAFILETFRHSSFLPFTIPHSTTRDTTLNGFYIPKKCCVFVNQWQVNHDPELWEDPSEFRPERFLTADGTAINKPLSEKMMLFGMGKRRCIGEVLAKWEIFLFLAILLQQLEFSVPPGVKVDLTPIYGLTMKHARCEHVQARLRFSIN
# Outline: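 Compounds were incubated with CYP1A2 and a luminogenic proluciferin substrate for 10 min at room temperature before the reaction was started with NADPH regeneration solution. After 1 h, detection reagent was added and light output, proportional to CYP activity, was recorded.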
# [5] = target: Voltage-gated inwardly rectifying potassium channel KCNH2 (Homo sapiens) (UniProt Q12809); test: Human Ether-a-go-go-Related Gene (hERG) channel small molecule antagonists: fluorescence cell-based qHTS assay (AID 1671200); further: nearly all actives have a fitted effect of over 50% in size; further: potency means the concentration at half of the fitted maximal effect;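 on activity change, negative = inhibition: hERG-expressing U2OS cells given a thallium stimulus after FluxOR II dye loading; series mostly up to about 77 µM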
# Chain of Voltage-gated inwardly rectifying potassium channel KCNH2 (Homo sapiens) (Q12809 whole entry, looked up): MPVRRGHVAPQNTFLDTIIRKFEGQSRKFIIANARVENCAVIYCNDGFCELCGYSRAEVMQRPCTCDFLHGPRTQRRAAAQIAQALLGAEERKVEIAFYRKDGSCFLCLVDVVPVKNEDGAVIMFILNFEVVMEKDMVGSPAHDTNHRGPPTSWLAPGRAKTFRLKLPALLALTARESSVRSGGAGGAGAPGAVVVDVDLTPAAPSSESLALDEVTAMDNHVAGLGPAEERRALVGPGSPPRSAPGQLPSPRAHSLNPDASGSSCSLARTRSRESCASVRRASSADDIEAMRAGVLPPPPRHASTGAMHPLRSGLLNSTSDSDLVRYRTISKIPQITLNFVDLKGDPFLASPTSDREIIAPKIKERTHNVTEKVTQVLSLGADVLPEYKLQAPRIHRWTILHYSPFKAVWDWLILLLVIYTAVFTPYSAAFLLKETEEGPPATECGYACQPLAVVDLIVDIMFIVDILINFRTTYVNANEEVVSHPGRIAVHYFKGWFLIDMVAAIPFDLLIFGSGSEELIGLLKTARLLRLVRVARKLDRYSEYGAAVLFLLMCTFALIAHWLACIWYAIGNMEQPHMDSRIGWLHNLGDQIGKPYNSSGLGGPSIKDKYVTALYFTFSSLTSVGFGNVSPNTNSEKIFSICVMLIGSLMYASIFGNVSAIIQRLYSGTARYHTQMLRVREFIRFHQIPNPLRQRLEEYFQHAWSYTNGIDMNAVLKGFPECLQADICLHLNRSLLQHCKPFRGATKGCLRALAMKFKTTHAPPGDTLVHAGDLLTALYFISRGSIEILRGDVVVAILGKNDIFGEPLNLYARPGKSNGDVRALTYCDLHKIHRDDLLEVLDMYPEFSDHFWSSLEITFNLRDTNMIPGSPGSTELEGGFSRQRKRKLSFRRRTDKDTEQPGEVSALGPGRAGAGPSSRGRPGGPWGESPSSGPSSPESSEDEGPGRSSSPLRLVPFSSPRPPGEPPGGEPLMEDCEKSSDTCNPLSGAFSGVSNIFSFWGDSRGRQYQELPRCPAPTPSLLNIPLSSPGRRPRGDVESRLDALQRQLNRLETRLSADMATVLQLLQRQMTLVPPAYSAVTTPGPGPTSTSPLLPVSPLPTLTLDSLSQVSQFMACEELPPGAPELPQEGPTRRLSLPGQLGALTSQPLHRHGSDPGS
# Outline: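 Thallium served as the potassium surrogate; its influx into dye-loaded U2OS cells carrying the channel was measured by fluorescence over 2 min.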
# [6] = target: Cytochrome P450 3A4 (Homo sapiens) (UniProt P08684); test: Cytochrome P450 Family 3 Subfamily A Member 4 (CYP3A4) small molecule antagonists: luciferase reporter qHTS assay (AID 1671201)
# Chain of Cytochrome P450 3A4 (Homo sapiens) (P08684 whole entry, looked up): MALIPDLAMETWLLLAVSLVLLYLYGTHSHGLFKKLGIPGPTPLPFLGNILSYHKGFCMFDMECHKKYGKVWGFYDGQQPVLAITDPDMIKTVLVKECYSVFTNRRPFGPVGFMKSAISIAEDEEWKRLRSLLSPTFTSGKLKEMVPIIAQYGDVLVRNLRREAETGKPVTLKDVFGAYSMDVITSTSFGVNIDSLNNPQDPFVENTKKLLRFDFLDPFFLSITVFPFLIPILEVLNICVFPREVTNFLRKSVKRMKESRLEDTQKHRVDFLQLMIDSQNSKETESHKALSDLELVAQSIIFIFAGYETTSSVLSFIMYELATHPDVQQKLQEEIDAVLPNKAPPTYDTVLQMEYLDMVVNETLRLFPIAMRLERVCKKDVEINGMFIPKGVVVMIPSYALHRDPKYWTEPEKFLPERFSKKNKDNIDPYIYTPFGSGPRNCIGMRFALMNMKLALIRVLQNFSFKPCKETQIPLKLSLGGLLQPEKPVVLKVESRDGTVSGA
# Outline: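 Relative luminescence units after 20 min with luciferin detection reagent served as read-out. Beforehand, CYP3A4 turned over a proluciferin substrate for 1 h at room temperature with NADPH regeneration, following 10 min compound preincubation.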
# [7] = target: Nuclear receptor subfamily 1 group I member 2 (Homo sapiens) (UniProt O75469); test: CYP3A4 induction through human pregnane X receptor (PXR) by small molecules, qHTS assay (AID 1346984); further: nearly all actives have a fitted effect of over 40% in size
# Outline: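 Quantitative HTS in DPX-2 cells, i.e. HepG2 transfected with PXR response element and CYP3A4-promoter luciferase. Compounds in DMSO incubated 24hr at 37C; then P450-Glo CYP3A4 substrate, 3uM final, 3hr; One-Glo luminescence.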
# [8] = target: Nuclear receptor subfamily 1 group I member 2 (Homo sapiens) (UniProt O75469); test: Human pregnane X receptor (PXR) activation by small molecules, qHTS assay (AID 1346985); further: nearly all actives have a fitted effect of over 40% in size
# Outline: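 DPX-2 cells (HepG2 co-transfected with a PXR response element and a CYP3A4-promoter luciferase construct) were seeded at 2,000 per well, rested 5 hr at 37C, then exposed to DMSO-dissolved compounds for 24 hr. Activation was read as luciferase luminescence.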
smiles,measurement,setting,value
CC(O)C(CO)C(C)O (configuration not stated),Potency,[1],inactive
same,Potency,[2],80.6 µM (active)
same,Potency,[3],inactive
same,Potency,[4],32.1 µM (active)
same,Potency,[5],inactive
same,Potency,[6],inactive
CC[N+](C)(CC)CC,Potency,[1],inactive
same,Potency,[2],inactive
same,Potency,[3],inactive
same,Potency,[4],inactive
same,Potency,[5],inactive
same,Potency,[6],inactive
CCCc1ccc(O)c(OC)c1,Potency,[1],inactive
same,Potency,[2],inactive
same,Potency,[3],inactive
same,Potency,[4],31.7 µM (active)
same,Potency,[5],inactive
same,Potency,[6],inactive
O=C[C@@H](O)[C@H](O)[C@H](O)CO,Potency,[1],inactive
same,Potency,[2],inactive
same,Potency,[3],inactive
same,Potency,[4],inactive
same,Potency,[5],inactive
same,Potency,[6],inactive
CCCC(=O)OC,Potency,[1],inactive
same,Potency,[2],inactive
same,Potency,[3],inactive
same,Potency,[4],inactive
same,Potency,[5],inactive
same,Potency,[6],inactive
CCCC(=O)CC,Potency,[1],inactive
same,Potency,[2],41.2 µM (active)
same,Potency,[3],inactive
same,Potency,[4],20.6 µM (active)
same,Potency,[5],inactive
same,Potency,[6],inactive
CCCCCCCCCCCCCCCCN(C)C,Potency,[1],3.19 µM (active)
same,"activity change, negative = inhibition",[2],-5.94% [at 10.5 µM]
same,"activity change, negative = inhibition",[3],-0.0403% [at 10.5 µM]
same,"activity change, negative = inhibition",[4],-22.3% [at 10.5 µM]
same,"activity change, negative = inhibition",[5],-6.11% [at 6.97 µM]
same,"activity change, negative = inhibition",[6],-0.256% [at 10.5 µM]
COc1ccc2cc(CCC(C)=O)ccc2c1,outcome,[7],inactive
same,Potency,[1],inactive
same,Potency,[2],11 µM (active)
same,Potency,[5],inactive
same,Potency,[6],inactive
CCCCC(O)/C=C(C)/C=C/C=C/C(=O)N1CCCC1=O (configuration not stated),Potency,[1],inactive
same,Potency,[2],inactive
same,Potency,[3],inactive
same,Potency,[4],inactive
same,Potency,[5],inactive
Cc1ccccc1OCC(=O)O,Potency,[1],inactive
same,Potency,[2],inactive
same,Potency,[3],79.6 µM (active)
same,Potency,[4],inactive
same,Potency,[5],inactive
same,Potency,[6],inactive
COc1cc2nc(N3CCN(C(=O)C4CCCO4)CC3)nc(N)c2cc1OC (configuration not stated),outcome,[8],inactive
same,Potency,[3],inactive
same,Potency,[4],inactive
CCOC(=O)COc1ccc2c(C)c(CCN(CC)CC)c(=O)oc2c1Cl,outcome,[7],inactive
same,outcome,[8],inactive
same,Potency,[3],inactive
same,Potency,[4],inactive
same,Potency,[6],inactive
CC(C)(O)c1ccc(C(C)(C)O)cc1,Potency,[1],inactive
same,Potency,[2],inactive
same,Potency,[3],inactive
same,Potency,[4],inactive
same,Potency,[5],inactive
same,Potency,[6],inactive
CC(=O)Nc1ccc(S(=O)(=O)Nc2cc(C)on2)cc1,Potency,[1],inactive
same,Potency,[2],inactive
same,Potency,[3],inactive
same,Potency,[4],inactive
same,Potency,[5],inactive
same,Potency,[6],inactive
N#Cc1cc(NC(=O)C(=O)O)c(Cl)c(NC(=O)C(=O)O)c1,Potency,[1],inactive
same,Potency,[2],inactive
same,Potency,[3],inactive
same,Potency,[4],inactive
same,Potency,[5],inactive
same,Potency,[6],inactive
CC(=O)c1ccc(O)c(C(N)=O)c1,Potency,[1],inactive
same,Potency,[2],inactive
same,Potency,[3],inactive
same,Potency,[4],inactive
same,Potency,[5],inactive
same,Potency,[6],inactive
C[C@@H]1CCC[C@H](C)N1CCCC(O)(c1ccccc1)c1ccccn1 (some centres not stated),Potency,[1],0.692 µM (active)
same,Potency,[2],inactive
same,Potency,[3],inactive
same,Potency,[4],inactive
same,Potency,[5],8.49 µM (active)
O=c1[nH]c(=O)c2cn[nH]c2[nH]1,Potency,[1],inactive
same,Potency,[2],inactive
same,Potency,[3],inactive
same,Potency,[4],inactive
same,Potency,[5],inactive
same,Potency,[6],inactive
CCCCCCC(=O)c1ccccc1,Potency,[1],inactive
same,Potency,[2],inactive
same,Potency,[3],inactive
same,Potency,[4],50.2 µM (active)
same,Potency,[5],inactive
same,Potency,[6],inactive
COC(=O)c1cc(Cl)c(NC(C)=O)cc1OC,Potency,[1],inactive
same,Potency,[2],inactive
same,Potency,[3],inactive
same,Potency,[4],2.45 µM (active)
same,Potency,[5],inactive
same,Potency,[6],inactive
CCCCCCCC(=O)N(C)C,Potency,[1],inactive
same,Potency,[2],inactive
same,Potency,[3],inactive
same,Potency,[4],inactive
same,Potency,[5],inactive
same,Potency,[6],inactive
CCOC(=O)c1ccc(N(C)C)cc1,Potency,[1],inactive
same,Potency,[2],22.4 µM (active)
same,Potency,[3],31.7 µM (active)
same,Potency,[4],5.03 µM (active)
same,Potency,[5],inactive
same,Potency,[6],inactive
C=CCN1CCc2nc(N)sc2CC1,outcome,[7],inactive
same,outcome,[8],inactive
same,Potency,[3],inactive
same,Potency,[4],inactive
same,Potency,[5],inactive
same,Potency,[6],inactive
C=CC(=O)OCCOCCOCC,Potency,[1],inactive
same,Potency,[2],inactive
same,Potency,[3],inactive
same,Potency,[4],inactive
same,Potency,[5],inactive
same,Potency,[6],inactive
O=C(c1ccccc1)c1cccc(O)c1,Potency,[1],64.3 µM (active)
same,Potency,[2],22.8 µM (active)
same,Potency,[3],inactive
same,Potency,[4],36.2 µM (active)
CC(C)C(C)C,Potency,[1],inactive
same,Potency,[2],inactive
same,Potency,[3],inactive
same,Potency,[4],inactive
same,Potency,[6],inactive
Clc1cc(Cl)c(Cl)c(Cl)c1Cl,Potency,[1],inactive
same,Potency,[2],inactive
same,Potency,[3],inactive
same,Potency,[4],inactive
same,Potency,[5],inactive
same,Potency,[6],inactive
C=CC(=O)CC,Potency,[1],inactive
same,Potency,[2],inactive
same,Potency,[3],inactive
same,Potency,[4],inactive
same,Potency,[5],inactive
same,Potency,[6],inactive
CC(=O)SCC(CC(=O)c1ccc(C)cc1)C(=O)O (configuration not stated),Potency,[1],inactive
same,Potency,[2],inactive
same,Potency,[3],15.5 µM (active)
same,Potency,[4],inactive
same,Potency,[6],inactive
CC(C)OCCO,Potency,[1],inactive
same,Potency,[2],inactive
same,Potency,[3],inactive
same,Potency,[4],inactive
same,Potency,[5],inactive
same,Potency,[6],inactive
CCNC(=O)C(C)OC(=O)Nc1ccccc1 (configuration not stated),Potency,[1],inactive
same,Potency,[2],79.6 µM (active)
same,Potency,[3],35.6 µM (active)
same,Potency,[4],35.6 µM (active)
same,Potency,[5],inactive
same,Potency,[6],inactive
CC(C)(C)C(=O)CC(=O)C(C)(C)C,Potency,[1],inactive
same,Potency,[2],inactive
same,Potency,[3],inactive
same,Potency,[4],inactive
same,Potency,[6],inactive
COC(=O)c1ccccc1Cl,Potency,[1],inactive
same,Potency,[2],inactive
same,Potency,[3],inactive
same,Potency,[4],inactive
same,Potency,[5],inactive
same,Potency,[6],inactive
Cc1ccccc1C#N,Potency,[1],inactive
same,Potency,[2],inactive
same,Potency,[3],inactive
same,Potency,[4],inactive
same,Potency,[5],inactive
same,Potency,[6],inactive

# — PubChem BioAssay (Tox21)
